Data from PubChem BioAssay AID2562 (National Center for Advancing Translational Sciences (NCATS), 2010).
Records with an inconclusive call do not appear. Values without a mark were called inactive. The source made the active and inactive calls. The call rests on the fitted dose curve; in most records, active means well fitted curve in the direction sought with a large enough effect; inconclusive means small, poorly fitted or top-dose-only effect, or effect the other way, or another doubt; inactive means no such curve, though single readings can be large or run the other way.

Target: Pyruvate kinase PKLR (Homo sapiens) (UniProt P30613)
Assay: Secondary LDH Assay for Activators of Human Reticulocyte Pyruvate Kinase: for Probe SAR
Conditions: purified hPK-R, LDH-coupled NADH fluorescence kinetic; series mostly up to 58.4 µM; activity change, positive = activation: at the top concentration
Text: NIH Chemical Genomics Center [NCGC] Wael M. Rabeh, Lyudmila Nedyalkova and Hee-Wan Park [Structural Genomics Consortium, 100 College St. Toronto, Ontario, Canada] NCGC Assay Overview: Human pyruvate kinase reticulocyte (hPK-R) enzyme was supplied as a highly purified (>95% pure) preparation from Structural Genomics Consortium in Toronto (Ontario, Canada) and a secondary assay was used to evaluate compounds. This assay couples the formation of pyruvate from hPK-R using lactate dehydrogenase (LDH) and NADH. The depletion of NADH is followed in a fluorescent-based kinetic assay that follows the formation of pyruvate to lactate, as catalyzed LDH. Pyruvate kinase substrates, PEP and ADP, were present in the assay at 0.1 mM and 4 mM respectively. In this kinetic assay initial rates were determined by following the fluorescence of NADH depletion.
NCGC Assay Protocol Summary: Three uL of substrate mix (final concentration, 50 mM Tris-Cl pH 8.0, 200 mM KCl, 15 mM MgCl2, 0.1 mM PEP, 4.0 mM ADP, and 0.2 mM NADH) was dispensed into black-solid 1536 well plates. 23 nL of compounds were delivered by a pin tool and 1 uL of enzyme mix (final concentrations, 10 nM hPK-R and 1 uM of LDH) was added. Plates were immediately placed in ViewLux (Perkin Elmer) and NADH fluorescence was determined at 30 second exposure intervals for between 3 and 6 minutes. Data were normalized to the uninhibited and EC100 activation using known activators such as fructose-bis-phosphate.

Pyruvate kinase PKLR (Homo sapiens), sequence (P30613 whole entry, looked up): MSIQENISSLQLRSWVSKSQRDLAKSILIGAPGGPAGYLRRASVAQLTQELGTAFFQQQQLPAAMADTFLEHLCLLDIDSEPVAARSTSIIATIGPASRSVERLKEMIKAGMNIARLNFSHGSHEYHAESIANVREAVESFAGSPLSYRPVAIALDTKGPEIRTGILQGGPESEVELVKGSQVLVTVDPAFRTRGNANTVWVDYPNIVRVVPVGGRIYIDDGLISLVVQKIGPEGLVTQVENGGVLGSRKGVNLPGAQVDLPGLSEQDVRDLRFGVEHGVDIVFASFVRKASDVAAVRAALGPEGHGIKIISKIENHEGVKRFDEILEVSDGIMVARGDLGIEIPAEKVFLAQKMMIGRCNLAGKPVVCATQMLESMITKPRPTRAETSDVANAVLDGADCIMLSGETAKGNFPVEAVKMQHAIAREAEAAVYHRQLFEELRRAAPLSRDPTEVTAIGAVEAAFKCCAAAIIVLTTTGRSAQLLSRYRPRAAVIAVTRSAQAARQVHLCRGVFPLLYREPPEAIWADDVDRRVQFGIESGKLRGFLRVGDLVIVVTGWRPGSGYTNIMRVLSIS

| SMILES | activity change, positive = activation | Potency |
| --- | --- | --- |
| COc1ccc(S(=O)(=O)Nc2ccc(C)c(C)c2)cc1 | 16.3% | – |
| Cc1ccc(NS(=O)(=O)c2cc3c(cc2-c2cn[nH]c2)NC(=O)CO3)cc1C | 20.6% | – |
| Cc1ccc(NS(=O)(=O)c2ccc3c(c2)C(Cl)(Cl)C(=O)N3)cc1C | 22.3% | – |
| CSc1cc2c(s1)c1cnn(Cc3cccc(O)c3)c(=O)c1n2C | – | 259 nM (active) |
| COc1cccc(Cn2ncc3c4sc(SC)cc4n(C)c3c2=O)c1 | 25.1% | – |
| CC(=O)N1CCc2cc(S(=O)(=O)Nc3ccc(C)c(C)c3)ccc21 | 15.7% | – |
| O=C1c2ccccc2C(=O)N1Cc1ccncc1 | -0.775% | – |
| O=C1CCc2cc(S(=O)(=O)Nc3cccc(-c4ccccc4)c3)ccc2N1 | 0.369% | – |
| Cc1ccc(NS(=O)(=O)c2cc3c(cc2N(C)C)NC(=O)CC3)cc1C | 5.45% | – |
| Cc1ccc(NS(=O)(=O)c2ccc(F)cc2)cc1C | 18.4% | – |
| Cc1cc(N2C(=O)c3ccccc3C2=O)no1 | 11.2% | – |
| Cc1ccc(NS(=O)(=O)c2cc3c(cc2Br)NC(=O)CO3)cc1C | 8.76% | – |
| O=C1c2ccccc2C(=O)N1c1ncccc1O | 5.36% | – |
| O=S1(=O)N=C(Oc2cccc(Cl)c2)c2ccccc21 | 11.5% | – |
| CCNc1cccc(S(=O)(=O)N2CCN(S(=O)(=O)c3ccc4c(c3)OCCO4)CC2)c1 | -1.39% | – |
| Cc1ccc(NS(=O)(=O)c2ccc3c(c2)CCC(C)(C)O3)cc1C | 7.9% | – |
| Cc1ccc(N2C(=O)c3ccccc3C2=O)c(C)c1 | -7.03% | – |
| Cc1ccc(NS(=O)(=O)c2ccc3[nH]c(=O)[nH]c3c2)cc1C | 16.2% | – |
| O=C1c2ccccc2C(=O)N1c1ccncc1 | 7.23% | – |
| CSc1cc2c(s1)c1cnn(Cc3cccc(N)c3)c(=O)c1n2C | 21.1% | – |

| SMILES | activity change, positive = activation | Potency |
| --- | --- | --- |
| Cc1ccc(NS(=O)(=O)c2ccc3c(c2)N(C)CCO3)cc1C | 11.6% | – |
| Cc1ccccc1Nc1c(-c2ccc(Cl)s2)nc2ccccn12 | 13.1% | – |
| COc1cc(F)c(S(=O)(=O)N2CCCN(S(=O)(=O)c3cccc(N)c3)CC2)c(F)c1 | 14.3% | – |
| O=C1c2ccccc2C(=O)N1c1noc2ccccc12 | 2.08% | – |
| Cc1ccc(NS(=O)(=O)c2cc3c(cc2N2CCCCC2)NC(=O)CC3)cc1C | 1.75% | – |
| Cc1ccccc1OC1=NS(=O)(=O)c2ccccc21 | 4.32% | – |
| O=C1c2ccccc2C(=O)N1C1CCCCC1 | -3.06% | – |
| O=C1CCc2cc(S(=O)(=O)Nc3ccccn3)ccc2N1 | -0.347% | – |
| COc1cc(N2C(=O)c3ccccc3C2=O)c2ncccc2c1 | -7.54% | – |
| O=C1CCc2cc(S(=O)(=O)Nc3ccc(Cl)cc3)ccc2N1 | 2.79% | – |
| Cc1cccc(OC2=NS(=O)(=O)c3ccccc32)c1 | 4.25% | – |
| Cc1ccc2nc(-c3cccs3)c(Nc3ccccc3)n2c1 | -11.4% | – |
| O=C1c2ccccc2C(=O)N1c1cccc(Cl)c1 | -6.91% | – |
| COc1ccccc1OC1=NS(=O)(=O)c2ccccc21 | 7.5% | – |
| O=C1c2ccccc2C(=O)N1c1cccc(O)c1 | 10.1% | – |
| Nc1cccc(S(=O)(=O)N2CCCN(S(=O)(=O)c3ccc4c(c3)OCCO4)CC2)c1 | 25.1% | – |
| Cc1ccc(N[S+](=O)([O-])c2cc3c(cc2CCc2ccccc2)NC(=O)CO3)cc1C | 16.6% | – |
| Cc1ccc(NS(=O)(=O)c2ccc3c(c2)CCC(=O)N3)cc1C | 15.6% | – |
| Cc1cc(C)n2c(Nc3ccccc3)c(-c3ccc(C)o3)nc2n1 | 3.71% | – |
| Cc1ccc(NS(=O)(=O)c2ccc3c(c2)N(C)C(=O)CO3)cc1C | 12.6% | – |
